# High-throughput results (PubChem)
# GCN5L2 inh: blocks human GCN5L2 histone acetyltransferase. Potency, µM (series often up to 58.9 µM), for the others: at the top dose activity change, negative = inhibition, most hits filed as inhibitors. GCN5L2 HAT assay, ThioGlo1 CoA-SH fluorescence. actives 0.21% (n = 390,000). Q92830
#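 GCN5L2 (20 nM) in 50mM HEPES pH 7.5, 0.1mM EDTA, 0.01% Tween-20 preincubated 15 min with compounds at room temperature. Reaction started with H3(1-25) 75uM, acetyl-CoA 70uM, ThioGlo1 50uM; CoA-thiol fluorescence (Ex340/Em540) read at 0 and 20 min.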
# TrxR1 substrate: rat thioredoxin reductase 1 substrate activity; actives 0.01% (n = 390,000); purified TrxR1 substrate turnover, NADPH consumption readout; Potency, µM (highest dose often 114 µM), inactives show at the top dose activity change, negative = substrate turnover; note: nearly all actives have a fitted effect of over 50% in size
#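 Rat TrxR1, dispensed at 90 nM, was prereduced with 400 uM NADPH (final) for 5 min at ~22 deg C, then incubated with compound 15 min before 400 uM selenite. A first-read NADPH fluorescence drop versus no-compound background flagged substrates.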
# GLS inhibitor: glutaminase GLS (human) inhibition; O94925; GLS enzymatic activity, qHTS titration; Potency, µM (series often up to 45.5 µM), inactives show top-dose activity change, negative = inhibition, usual class: inhibitors; actives 0.21% (n = 410,000); AID 624170
#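 Two-point fluorescence kinetic (t0, 30 min RT) for hKGA; glutamate detected via glutamate oxidase–HRP–Amplex Red. Substrate: 1 mM L-glutamine solution; buffer 45 mM KH2PO4, pH 8.2.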
# TrxR1 inh: rat TrxR1 inhibition; Potency, µM (doses to about 114 µM), inactives show at the highest dose activity change, negative = inhibition, actives largely listed as inhibitors; AID 588453; recombinant rTrxR1, NADPH fluorescence consumption, selenite substrate; actives 1% (n = 390,000); note: nearly all actives have a fitted effect of over 65% in size
#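 Rat TrxR1 (90 nM in the dispensed reagent) was pre-reduced with 400 uM NADPH for 5 min at room temperature, then incubated with compound for 15 min. After 400 uM selenite was added, NADPH fluorescence (Ex 340/Em 450 nm) was followed for 8 min.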
# Sfp inh: blocks B. subtilis Sfp PPTase activity. Q9F4F7. Biochemical Sfp PPTase activity, qHTS. Potency, µM, inactives show largest response in the series, negative = inhibition, hits mostly inhibitors. actives 3.5% (n = 310,000). AID 1490;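 note: the enzyme is Sfp with the accession as filed and its product quenches rhodamine fluorescence; 0% = enzyme reaction without inhibitor and -100% = no enzyme wells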
#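 After 15 min at room temperature with compound, 15 nM Sfp received 5 uM rhodamine-CoA plus 12.5 uM BHQ-2-ybbR (50 mM Hepes pH 7.6, 10 mM MgCl2). Rate came from the fluorescence difference over 30 min, ex 525/em 598 nm.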
# VDR inh: inhibitors of human vitamin D receptor; VDR-SRC2-3 peptide fluorescence polarization, 2 h; Potency, µM, for inactives: max response, negative = inhibition, most hits filed as inhibitors; actives 0.93% (n = 400,000)
# Target sequence (P11473 whole entry, looked up): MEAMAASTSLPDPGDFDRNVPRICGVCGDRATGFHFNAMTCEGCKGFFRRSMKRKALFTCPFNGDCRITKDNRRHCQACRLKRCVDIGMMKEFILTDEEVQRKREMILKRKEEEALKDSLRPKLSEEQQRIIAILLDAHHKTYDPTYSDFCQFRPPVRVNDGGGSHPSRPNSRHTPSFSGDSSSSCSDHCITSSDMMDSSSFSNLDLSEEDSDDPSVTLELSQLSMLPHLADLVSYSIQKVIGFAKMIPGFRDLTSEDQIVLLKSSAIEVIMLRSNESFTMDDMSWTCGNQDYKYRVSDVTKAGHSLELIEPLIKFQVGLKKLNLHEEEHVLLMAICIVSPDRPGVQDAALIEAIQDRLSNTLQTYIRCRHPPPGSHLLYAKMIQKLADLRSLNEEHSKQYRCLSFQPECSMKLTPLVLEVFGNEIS
#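 Inhibition of the VDR/SRC2-3 peptide interaction is quantified by fluorescence polarization. Compounds (23 nl, pintool) incubate with the reagents for 2 hours at ambient room temperature.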
# An asterisk follows results filed as active; i = inactive; ? = inconclusive; / = not tested or not shown; [ ] = remark or other dose. In the library only some 3.8% were active in any assay of this set; here they are far more common. Calls come from the whole dose curve; as a rule, active = well fitted curve in the direction sought with a large enough effect; inconclusive = small, poorly fitted or top-dose-only effect, or another doubt; inactive = no such curve, though single readings can be large; an effect the other way counts as inactive or inconclusive. Unless noted, % is set by controls: 0 for no effect and ±100 for the full control effect; potency is the fitted concentration of half-maximal effect.
SMILES,GCN5L2 inh,TrxR1 substrate,GLS inhibitor,TrxR1 inh,Sfp inh,VDR inh
CC12CCC(C[N+](C)(CCC[N+](C)(C)C)C1)C2(C)C (configuration not stated),22µM*,/,0%,/,-23%,4%
O=C(CNC(=O)OCc1ccccc1)Oc1ccc2ccc(=O)oc2c1,?,251%,19%,25µM*,6%,?
O=C(Oc1ccc(C(=S)N2CCOCC2)cc1Br)c1ccccc1F,-12%,-5%,-11%,2%,22µM*,?
CNC(=S)Nc1ccc(C(N)=O)cc1,-9%,-1%,-2%,-10%,79µM*,-5%
COc1ccc(C(=O)Cn2c(Cl)nc3c2c(=O)n(C)c(=O)n3C)cc1,-4%,8%[57.1 µM],6%,26%[57.1 µM],13µM*,5%
Oc1sc(C=Nc2ccccc2)c2ccccc12,-17%,-9%,20%,-13%,45µM*,-15%
CSCSC1=C(C#N)C(c2ccccc2Cl)C(C(C)=O)=C(C)N1 (configuration not stated),-16%,5%,0%,-16%,?,?
COc1cccc(NS(=O)(=O)c2ccc3c(c2)C2C=CCC2C(c2ccc(C(=O)O)cc2)N3)c1 (configuration not stated),?,-10%,?,40µM*,32µM*,?
COC(=O)C1=C(C)N(c2cc(C)cc(C)c2)/C(=C/c2ccc(O)cc2)C1=O,-3%,-2%,2%,-6%,45µM*,50µM*
Cc1c(C)c2cc(Cl)c(O)c(CN(C)C)c2oc1=O,22µM*,i,-8%,-114%,7%,-5%
O=C(CCc1nnc2ccc(NCc3ccc(Cl)cc3)nn12)NC1CCCCC1,-2%,6%,6%,1%,26%,-19%
Cc1ccc(CN2CCC(CO)(CC3CCCCO3)CC2)o1 (configuration not stated),5%,3%[57.1 µM],4%,15%[57.1 µM],9%,21%
CCOc1cc(/C=C2\C(=N)N3N=CSC3=NC2=O)ccc1OS(=O)(=O)c1ccccc1,-27%,-3%[57.1 µM],-11%,-18%[57.1 µM],10%,?
CC(C)(C)c1cnnn1-c1ccc(C(=O)CCl)cc1,-17%,-2%,4%,-35%,-14%,79µM*
Clc1ccc(CSc2nnc(-c3ccc4c(c3)OCO4)o2)cc1,3%,8%[57.1 µM],2%,14%[57.1 µM],50µM*,1%
CC(=O)O[C@@H]1C(CO[Si](C)(C)C(C)(C)C)=C(Br)C(=O)[C@@H]2O[C@]12C,/,/,/,/,50µM*,25µM*
CC(/C=C1\SC(=S)N(CC(=O)O)C1=O)=C\c1ccccc1,?,-5%,1%,-8%,-23%,45µM*
CNc1nc(Nc2ccc(Br)cc2)nc(N)c1[N+](=O)[O-],-4%,-13%,5%,-9%,1%,-3%
O=C(CCCN1C(=O)/C(=C/c2ccccc2)SC1=S)Nc1ccc(C(=O)O)c(O)c1,-29%,-12%,?,-12%,13%,?
CC(=O)O/N=C1\C(=O)N(Cc2ccc(C)cc2)c2ccccc21,-3%,-7%,44%,-72%,6%,?
O=C(COc1cc(Cl)c(Cl)cc1Cl)N1CCN(c2ccccn2)CC1,-5%,6%[57.1 µM],-6%,9%[57.1 µM],-4%,6%
O=C1C(=O)c2ncccc2-c2cccnc21,-7%,/,-1%,/,0.63µM*,1.3µM*
CCOC(=O)Cc1c[nH]c(=S)[nH]c1=O,-13%,-3%,12%,-16%,79µM*,2%
CN1CCN(CCCCC(=O)c2ccccc2)CC1,-6%,4%,-3%,10%[57.1 µM],8%,6%
O=C(c1ccccc1)c1ccc(OCC(O)CNCc2ccc(F)cc2)cc1 (configuration not stated),24%,-15%[57.1 µM],-4%,26%[57.1 µM],-13%,-4%
